Laboratory results reported in PubChem BioAssay (Tox21).
Results filed as inconclusive are left out. Activity calls are given as the source filed them. Calls come from the whole dose curve; as a rule, active = well fitted cell-killing curve with a large enough effect in the repeat runs; inconclusive = weak or mixed curves, or effect the other way; inactive = flat fitted curve, though single readings scatter.

Assay: Caspase-3/7 induction in HepG2 cells by small molecules, qHTS cell viability counter screen (AID 1346981); note: nearly all actives have a fitted effect of over 30% in size
Settings: CellTiter-Fluor fluorescence, 17 h; series mostly up to 92.4 µM
Procedure, shortened: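 Cell viability is measured as a cytotoxicity counter screen alongside the Caspase-Glo 3/7 readout in identical wells. Wild-type HepG2 cells are treated with test compounds for 16 hr at 37 C before CellTiter-Fluor addition and a 1-hr incubation.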
Potency is the fitted concentration of half-maximal effect.

Q: Which Potency does the source give for `O=C(c1ccc(F)cc1)C1CCN(CCn2c(=O)[nH]c3ccccc3c2=O)CC1` here?
A: inactive

Q: For `Oc1ccc(C2(c3ccc(O)cc3)CC3CC2C2CCCC32)cc1` (stereo unspecified), which Potency is on record?
A: 52.3 µM (active)

Q: With `C[C@H](CCC(=O)O)[C@H]1CC[C@H]2[C@@H]3CC[C@@H]4C[C@H](O)CC[C@]4(C)[C@H]3CC[C@]12C` as the molecule, how does the Potency read?
A: 60.9 µM (active)

Q: With `NNc1nc(-c2ccc([N+](=O)[O-])cc2)cs1` as the molecule, how does the Potency read?
A: 30.6 µM (active)

Q: With `CCC(N)(CO)CO` as the molecule, how does the Potency read?
A: inactive

Q: For `COC(=O)c1cc(Cl)ccc1OC`, which Potency is on record?
A: inactive

Q: With `O=[N+]([O-])c1ccccc1Nc1ccccc1` as the molecule, how does the Potency read?
A: inactive

Q: With `CCc1cc(SCc2sc(-c3ccc(C(F)(F)F)cc3)nc2CN2CCN(c3ccc(OC)cc3)CC2)ccc1OCC(=O)O` as the molecule, how does the Potency read?
A: 24.3 µM (active)

Q: For `NC(=O)N1C(=O)C(C(=O)c2cc(Cl)cs2)c2cc(F)c(Cl)cc21` (stereo unspecified), which Potency is on record?
A: 54.5 µM (active)

Q: Which Potency does the source give for `CCCN(CCC)c1c([N+](=O)[O-])cc(C(F)(F)F)c(N)c1[N+](=O)[O-]` here?
A: 54.3 µM (active)

Q: Which Potency does the source give for `O=C(O)c1cc(O)c2c(c1)C(=O)c1cccc(O)c1C2=O` here?
A: 44.6 µM (active)

Q: With `Nc1ccc2cc(S(=O)(=O)O)cc(O)c2c1N=Nc1ccccc1C(F)(F)F` as the molecule, how does the Potency read?
A: 54.5 µM (active)

Q: With `CC(=O)OCC(C)OC(C)=O` (stereo unspecified) as the molecule, how does the Potency read?
A: inactive

Q: Which Potency does the source give for `CC(C)CCCCCCCCCCCCCCC(=O)O` here?
A: inactive

Q: With `Cc1cc2c(cc1C(F)(F)F)N(C(=O)Nc1ccc(Oc3cccnc3C)nc1)CC2` as the molecule, how does the Potency read?
A: 27.7 µM (active)

Q: For `Cc1nc(-c2ccc3c(c2)CCN(CCC2CCC(NC(=O)/C=C/c4ccc(F)cc4)CC2)CC3)no1` (stereo unspecified), which Potency is on record?
A: inactive
